Source: PubChem BioAssay (EPA / NIEHS)
Some compounds were tested as several samples or in several runs, with calls that do not always agree. Activity calls are given as the source filed them. The calls were made as follows: active = hit-call score of the fitted dose curve at least 0.9, where 1 is the maximum; inactive = score below 0.9.

Tests used:
Settings in all cases: mRNA level, 48 h; actives raise or lower the signal
CYP2C9 (gene 1559) = assay: LTEA_HepaRG_CYP2C9: Life Technologies and Expression Analysis (LTEA) Assay for CYP2C9 using HepaRG (AID 2283484)
How it was run: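 HepaRG, 48 h dosing, 8-pt half-log series, top 100 uM, 0.5% DMSO vehicle. Read-out: CYP2C9 transcript by TaqMan qRT-PCR, housekeeping-normalized (ACTB/GAPDH/POLR2A). Gain or loss fitted vs DMSO baseline.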

CYP2E1 (gene 1571) = assay: LTEA_HepaRG_CYP2E1: Life Technologies and Expression Analysis (LTEA) Assay for CYP2E1 using HepaRG (AID 2283485)
How it was run: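 CYP2E1 transcript was measured by TaqMan qRT-PCR in human HepaRG cultures after 48 h chemical exposure (top 100 uM, half-log steps, 0.5% DMSO vehicle). Housekeeping-gene normalization; gain or loss fitted relative to DMSO baseline.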

CYP4A11 (gene 1579) = assay: LTEA_HepaRG_CYP4A11: Life Technologies and Expression Analysis (LTEA) Assay for CYP4A11 using HepaRG (AID 2283486)
How it was run: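 HepaRG, 48 h chem exposure, 8 conc (100 uM top, half-log), 0.5% DMSO vehicle; qRT-PCR readout, housekeeping-gene normalized; bidirectional curve fit vs DMSO baseline.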

[1] = read-out: Cytochrome P450 3A4 (Homo sapiens) (UniProt P08684); assay: LTEA_HepaRG_CYP3A4: Life Technologies and Expression Analysis (LTEA) Assay for CYP3A4 using HepaRG (AID 2283487)
How it was run: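 Differentiated HepaRG cells, plated 48 h, then dosed 48 h in serum-free induction medium with 0.5% DMSO, 8 half-log concentrations up to 100 uM, duplicate. CYP3A4 mRNA by qRT-PCR, normalized to ACTB/GAPDH/POLR2A; bidirectional fit versus DMSO.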

[2] = read-out: DNA damage-inducible transcript 3 (DDIT3), DDIT3 (gene 1649); assay: LTEA_HepaRG_DDIT3: Life Technologies and Expression Analysis (LTEA) Assay for DNA damage-inducible transcript 3 (DDIT3) using HepaRG (AID 2283488)
How it was run: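 qRT-PCR readout (Fluidigm TaqMan), housekeeping-normalized to ACTB, GAPDH, POLR2A. HepaRG cells, 48 h exposure, 8-point half-log series from 100 uM in 0.5% DMSO, duplicates. Gain or loss of signal fitted against DMSO baseline.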

[3] = read-out: Pro-epidermal growth factor (Homo sapiens) (UniProt P01133); assay: LTEA_HepaRG_EGF: Life Technologies and Expression Analysis (LTEA) Assay for Epidermal growth factor (EGF) using HepaRG (AID 2283489)
How it was run: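 HepaRG, 48 h dosing, 100 uM top, half-log x8, 0.5% DMSO. Readout: TaqMan qRT-PCR (Fluidigm array), housekeeping-normalized. Gain or loss of signal fit vs DMSO.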

[4] = read-out: Early growth response protein 1 (EGR1) transcription factor, EGR1 (gene 1958); assay: LTEA_HepaRG_EGR1: Life Technologies and Expression Analysis (LTEA) Assay for Early growth response protein 1 (EGR1) transcription factor using HepaRG (AID 2283490)
How it was run: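 HepaRG, 48 h exposure, 8-pt half-log series from 100 uM, 0.5% DMSO vehicle; EGR1 transcript by TaqMan qRT-PCR (Fluidigm array), housekeeping-normalized; bidirectional fit relative to DMSO baseline.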

[5] = read-out: Ezrin (EZR), EZR (gene 7430); assay: LTEA_HepaRG_EZR: Life Technologies and Expression Analysis (LTEA) Assay for Ezrin (EZR) using HepaRG (AID 2283491)
How it was run: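 EZR transcript levels came from Fluidigm qRT-PCR and were normalized to three housekeeping genes after 48 h chemical exposure of HepaRG cells. Dosing used an 8-point half-log series with a 100 uM top concentration in 0.5% DMSO, tested in duplicate; both directions were fitted versus vehicle.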

[6] = read-out: Cytochrome P450 3A7 (Homo sapiens) (UniProt P24462); assay: LTEA_HepaRG_CYP3A7: Life Technologies and Expression Analysis (LTEA) Assay for CYP3A7 using HepaRG (AID 2283492)
How it was run: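 Human HepaRG liver cells, 48 h post-plating, switched to serum-free induction medium and exposed in duplicate for 48 h. Dosing: 100 uM top, half-log dilutions, 8 points, 0.5% DMSO vehicle. Read-out: CYP3A7 mRNA, gain or loss fitted against DMSO baseline.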

[7] = read-out: Fatty Acid-Binding Protein 1 (FABP1), FABP1 (gene 2168); assay: LTEA_HepaRG_FABP1: Life Technologies and Expression Analysis (LTEA) Assay for Fatty Acid-Binding Protein 1 (FABP1) using HepaRG (AID 2283494)
How it was run: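 qRT-PCR readout of FABP1 transcript (normalized to three housekeeping genes) after 48 h chemical exposure of HepaRG cells; eight concentrations, half-log steps, max 100 uM, 0.5% DMSO vehicle; gain or loss fitted relative to DMSO baseline.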

[8] = read-out: Cytochrome P450 4A22 (Homo sapiens) (UniProt Q5TCH4); assay: LTEA_HepaRG_CYP4A22: Life Technologies and Expression Analysis (LTEA) Assay for Cytochrome P450 4A22 (CYP4A22) using HepaRG (AID 2283495)
How it was run: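 Readout is CYP4A22 transcript induction or loss, quantified by qRT-PCR and normalized to ACTB, GAPDH and POLR2A. Human HepaRG cells receive test chemicals for 48 h at eight half-log concentrations from 100 uM in 0.5% DMSO.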

[9] = read-out: Cytochrome P450 7A1 (Homo sapiens) (UniProt P22680); assay: LTEA_HepaRG_CYP7A1: Life Technologies and Expression Analysis (LTEA) Assay for Cytochrome P450 7A1 (CYP7A1) using HepaRG (AID 2283496)
How it was run: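 Using 0.5% DMSO as vehicle and baseline, chemicals were tested in duplicate over an 8-point range from 100 uM on HepaRG cells for 48 h; qRT-PCR signals were normalised to ACTB, GAPDH and POLR2A.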

[10] = read-out: Glutathione S-Transferase (GSTA2), GSTA2 (gene 2939); assay: LTEA_HepaRG_GSTA2: Life Technologies and Expression Analysis (LTEA) Assay for Glutathione S-Transferase (GSTA2) using HepaRG (AID 2283497)
How it was run: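 qRT-PCR readout of GSTA2 transcript, normalized to three housekeeping genes, fitted bidirectionally against 0.5% DMSO baseline. Differentiated HepaRG cells received compound for 48 h at 8 concentrations (top 100 uM, half-log steps).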

[11] = read-out: Glutamate-cysteine ligase catalytic (GCLC), GCLC (gene 2729); assay: LTEA_HepaRG_GCLC: Life Technologies and Expression Analysis (LTEA) Assay for Glutamate-cysteine ligase catalytic (GCLC) using HepaRG (AID 2283498)
How it was run: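 HepaRG, 48 h exposure, 8-pt half-log series from 100 uM, 0.5% DMSO vehicle; TaqMan qRT-PCR for GCLC mRNA, housekeeping-normalized; bidirectional curve fit vs DMSO baseline.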

[12] = read-out: growth arrest and DNA damage 45 (GADD45G), GADD45G (gene 10912); assay: LTEA_HepaRG_GADD45G: Life Technologies and Expression Analysis (LTEA) Assay for growth arrest and DNA damage 45 (GADD45G) using HepaRG (AID 2283499)
How it was run: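 Gain or loss of GADD45G mRNA, quantified by TaqMan qRT-PCR against three housekeeping genes, is fitted in both directions relative to 0.5% DMSO. Human HepaRG cultures receive test chemical for 48 h at up to 100 uM.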

[13] = read-out: Glutamate-cysteine ligase regulatory (GCLM), GCLM (gene 2730); assay: LTEA_HepaRG_GCLM: Life Technologies and Expression Analysis (LTEA) Assay for Glutamate-cysteine ligase regulatory (GCLM) using HepaRG (AID 2283500)
How it was run: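 HepaRG, 48 h dosing, 100 uM top, half-log x8, 0.5% DMSO vehicle. Readout: GCLM mRNA by TaqMan qRT-PCR, housekeeping-normalized (ACTB/GAPDH/POLR2A). Curves fit bidirectionally vs DMSO baseline.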

[14] = read-out: Glutathione S-transferase M3 (GSTM3), GSTM3 (gene 2947); assay: LTEA_HepaRG_GSTM3: Life Technologies and Expression Analysis (LTEA) Assay for Glutathione S-transferase M3 (GSTM3) using HepaRG (AID 2283501)
How it was run: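 HepaRG, plated 48 h, then serum-free induction medium; test chemical 48 h, duplicate; 100 uM top, half-log x8, 0.5% DMSO. Read-out: GSTM3 mRNA (TaqMan qRT-PCR, Fluidigm array). Bidirectional fit vs DMSO.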

[15] = read-out: Heat shock 70 kDa protein 1 (HSPA1A), gene 3303; assay: LTEA_HepaRG_HSPA1A: Life Technologies and Expression Analysis (LTEA) Assay for Heat shock 70 kDa protein 1 (HSPA1A) using HepaRG (AID 2283502)
How it was run: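 HepaRG, 48 h exposure, 8-pt half-log CRC from 100 uM in 0.5% DMSO, duplicates. Readout: TaqMan qRT-PCR of HSPA1A mRNA, housekeeping-normalized (ACTB/GAPDH/POLR2A). Bidirectional fit vs 0.5% DMSO baseline.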

[16] = read-out: Hypoxia-inducible factor 1-alpha (Homo sapiens) (UniProt Q16665); assay: LTEA_HepaRG_HIF1A: Life Technologies and Expression Analysis (LTEA) Assay for Hypoxia-inducible factor 1 (HIF1A) Trancription factor using HepaRG (AID 2283503)
How it was run: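 Gain- or loss-of-signal HIF1A mRNA changes are fitted against a DMSO baseline. HepaRG cultures receive eight concentrations, highest 100 uM, for 48 h in serum-free induction medium with 0.5% DMSO.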

CYP3A5 (gene 1577) = assay: LTEA_HepaRG_CYP3A5: Life Technologies and Expression Analysis (LTEA) Assay for CYP3A5 using HepaRG (AID 2283493)
How it was run: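 qRT-PCR read-out: CYP3A5 transcript in HepaRG lysates, housekeeping-normalized (ACTB/GAPDH/POLR2A), fitted bidirectionally against 0.5% DMSO baseline. Exposure 48 h, eight half-log concentrations up to 100 uM, duplicates.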

Cytochrome P450 3A7 (Homo sapiens), sequence (P24462 whole entry, looked up): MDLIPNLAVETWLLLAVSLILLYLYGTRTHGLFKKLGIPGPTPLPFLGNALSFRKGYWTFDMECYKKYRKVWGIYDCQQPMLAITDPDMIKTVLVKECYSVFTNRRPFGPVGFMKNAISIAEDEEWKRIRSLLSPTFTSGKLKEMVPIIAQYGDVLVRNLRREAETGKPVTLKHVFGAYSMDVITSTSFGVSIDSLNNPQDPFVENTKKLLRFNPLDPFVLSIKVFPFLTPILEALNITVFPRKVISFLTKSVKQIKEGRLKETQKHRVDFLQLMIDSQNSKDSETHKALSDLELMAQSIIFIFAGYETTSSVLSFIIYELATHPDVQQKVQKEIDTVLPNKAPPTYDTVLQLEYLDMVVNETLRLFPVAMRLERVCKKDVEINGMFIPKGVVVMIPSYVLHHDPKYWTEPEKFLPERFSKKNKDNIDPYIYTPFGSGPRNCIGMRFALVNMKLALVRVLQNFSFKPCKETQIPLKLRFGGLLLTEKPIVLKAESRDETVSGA
Cytochrome P450 3A4 (Homo sapiens), sequence (P08684 whole entry, looked up): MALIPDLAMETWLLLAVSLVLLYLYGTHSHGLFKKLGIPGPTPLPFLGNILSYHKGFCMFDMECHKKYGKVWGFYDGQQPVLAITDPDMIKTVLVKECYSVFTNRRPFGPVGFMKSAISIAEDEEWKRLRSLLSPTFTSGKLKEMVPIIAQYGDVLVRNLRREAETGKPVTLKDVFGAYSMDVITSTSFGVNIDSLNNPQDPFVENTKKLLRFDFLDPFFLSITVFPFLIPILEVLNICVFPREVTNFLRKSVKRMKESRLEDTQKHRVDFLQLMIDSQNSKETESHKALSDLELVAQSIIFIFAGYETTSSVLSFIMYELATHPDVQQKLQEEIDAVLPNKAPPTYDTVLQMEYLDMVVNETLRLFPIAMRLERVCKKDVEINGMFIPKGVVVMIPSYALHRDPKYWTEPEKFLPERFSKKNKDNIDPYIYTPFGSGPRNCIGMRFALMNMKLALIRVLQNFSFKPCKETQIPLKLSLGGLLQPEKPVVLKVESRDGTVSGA
Hypoxia-inducible factor 1-alpha (Homo sapiens), sequence (Q16665 whole entry, looked up): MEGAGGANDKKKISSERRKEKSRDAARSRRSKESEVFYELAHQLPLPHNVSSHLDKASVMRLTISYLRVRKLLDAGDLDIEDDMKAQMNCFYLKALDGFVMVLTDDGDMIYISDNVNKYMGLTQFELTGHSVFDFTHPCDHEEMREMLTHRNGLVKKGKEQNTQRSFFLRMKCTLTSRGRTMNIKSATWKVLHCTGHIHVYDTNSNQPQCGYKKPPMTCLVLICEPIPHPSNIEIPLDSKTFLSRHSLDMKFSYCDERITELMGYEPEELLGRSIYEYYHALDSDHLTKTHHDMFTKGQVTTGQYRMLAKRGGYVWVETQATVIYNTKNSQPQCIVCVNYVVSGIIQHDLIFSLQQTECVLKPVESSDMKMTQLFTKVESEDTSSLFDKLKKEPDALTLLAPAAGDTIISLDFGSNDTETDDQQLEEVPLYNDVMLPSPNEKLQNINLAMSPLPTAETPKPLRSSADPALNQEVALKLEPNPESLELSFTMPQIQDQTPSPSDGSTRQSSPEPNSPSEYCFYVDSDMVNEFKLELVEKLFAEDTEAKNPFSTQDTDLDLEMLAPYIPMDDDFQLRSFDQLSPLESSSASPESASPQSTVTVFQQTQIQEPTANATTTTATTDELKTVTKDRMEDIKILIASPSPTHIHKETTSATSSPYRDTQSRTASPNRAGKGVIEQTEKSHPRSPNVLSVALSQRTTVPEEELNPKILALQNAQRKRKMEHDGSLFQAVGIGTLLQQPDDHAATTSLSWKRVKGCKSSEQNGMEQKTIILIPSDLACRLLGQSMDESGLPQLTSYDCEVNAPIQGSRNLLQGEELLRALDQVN

CCOC(=O)COc1cc(-n2ncc(C(F)(F)F)c(C)c2=O)c(F)cc1Cl
outcome (CYP2C9 (gene 1559)): inactive
outcome (CYP2E1 (gene 1571)): inactive
outcome (CYP4A11 (gene 1579)): inactive
AC50 [1]: 50 µM (active)
outcome [2]: inactive
outcome [3]: inactive
outcome [4]: inactive
outcome [5]: inactive
AC50 [6]: 28.9 µM (active)
outcome [7]: inactive
outcome [8]: inactive
outcome [9]: inactive
outcome [10]: inactive
outcome [11]: inactive
outcome [12]: inactive
outcome [13]: inactive
outcome [14]: inactive
outcome [15]: inactive
outcome [16]: inactive

CC(C)CCCCCCc1ccc(O)cc1
outcome (CYP2C9 (gene 1559)): inactive
outcome (CYP2E1 (gene 1571)): inactive
outcome (CYP4A11 (gene 1579)): inactive
AC50 [1]: 50 µM (active)
outcome [2]: inactive
outcome [3]: inactive
outcome [4]: inactive
outcome [5]: inactive
outcome [6]: inactive
outcome (CYP3A5 (gene 1577)): inactive
outcome [7]: inactive
outcome [8]: inactive
outcome [9]: inactive
outcome [10]: inactive
outcome [11]: inactive
outcome [12]: inactive
outcome [13]: inactive
outcome [14]: inactive
outcome [15]: inactive
outcome [16]: inactive

COC(=O)CSc1cc(N=c2sc(=O)n3n2CCCC3)c(F)cc1Cl
outcome (CYP2C9 (gene 1559)): inactive
AC50 (CYP2E1 (gene 1571)): 50 µM (active)
outcome (CYP4A11 (gene 1579)): inactive
AC50 [1]: 13.5 µM (active)
outcome [2]: inactive
outcome [3]: inactive
outcome [4]: inactive
outcome [5]: inactive
AC50 [6]: 16 µM (active)
outcome (CYP3A5 (gene 1577)): inactive
outcome [7]: inactive
outcome [8]: inactive
outcome [9]: inactive
outcome [10]: inactive
outcome [12]: inactive
outcome [13]: inactive
outcome [14]: inactive
outcome [15]: inactive
outcome [16]: inactive

CCOC(=O)C(C)Oc1ccc(Oc2nc3ccc(Cl)cc3o2)cc1 (stereo not drawn)
AC50 (CYP2C9 (gene 1559)): 19.6 µM (active)
AC50 (CYP2E1 (gene 1571)): 35.6 µM (active)
outcome (CYP4A11 (gene 1579)): inactive
outcome [1]: inactive
outcome [2]: inactive
outcome [3]: inactive
outcome [4]: inactive
outcome [5]: inactive
outcome [6]: inactive
outcome [7]: inactive
outcome [8]: inactive
AC50 [9]: 19.9 µM (active)
AC50 [10]: 38.3 µM (active)
outcome [12]: inactive
outcome [13]: inactive
outcome [14]: inactive
outcome [15]: inactive
outcome [16]: inactive

CC(C)(c1ccc(O)cc1)c1ccc(O)cc1
AC50 (CYP2C9 (gene 1559)): 9.92 µM (active)
outcome (CYP2C9 (gene 1559)): inactive
outcome (CYP2E1 (gene 1571)): inactive
outcome (CYP4A11 (gene 1579)): inactive
outcome [1]: inactive
outcome [2]: inactive
outcome [3]: inactive
outcome [4]: inactive
outcome [5]: inactive
outcome [6]: inactive
outcome (CYP3A5 (gene 1577)): inactive
AC50 [7]: 50 µM (active)
outcome [7]: inactive
outcome [8]: inactive
outcome [9]: inactive
outcome [10]: inactive
outcome [12]: inactive
outcome [13]: inactive
outcome [14]: inactive
AC50 [15]: 0.0172 µM (active)
outcome [15]: inactive
outcome [16]: inactive
